These results are taken from PubChem BioAssay (NCI).

The panel holds about 83,000 compounds, 20% with a hit somewhere; the sample as a whole holds those more often.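 Cell lines were cultured in 96-well plates, exposed to a single compound concentration, and assessed for percent growth 48 hours later.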 The source made the active and inactive calls. The calls were made as follows: active = growth percent below 10; inactive = the rest.

The first test has as its system TK-10 renal. Description: NCI-60 one-dose screen, 48 h (100 = growth as untreated, 0 = no growth, -100 = all killed). To be noted: 10 µM unless noted.
For `COc1cccc2cc(-c3cc4ccccc4[nH]3)/c(=N/C(=S)Nc3ccc(C)cc3)oc12`, the growth was 94.3% (inactive).
The same measure, in the same setting: for `CN1C(=O)N(C)C2NC(N/N=C/c3ccccc3)=NC21` (stereo unspecified) the value was 100% (inactive); for `COc1cc(-c2cc(=O)oc3cc(O)ccc23)cc(OC)c1OC`, 110% (inactive); for `COc1ccccc1/C=N/NC1=NC2C(N1)N(C)C(=O)N2C` (stereo unspecified), 125% (inactive).
On the same count and under the same terms, for `CCN(CC)CCSCCCNc1c(C)cnc2cc(Cl)ccc12` the value was 118% (inactive).
The same measure, in the same setting: for `COc1cc(Nc2cc(O)c3c(=O)cc(-c4ccccc4)oc3c2)cc(OC)c1` the value was 44% (inactive).
Consider `NC(=O)c1ncn(C2OC(CO)C(O)C2O)n1` (stereo unspecified), for which the growth was 109% (inactive).
Regarding `C(=N\Nc1ncc(-c2cc3cc4c(cc3o2)OCO4)s1)/c1c[nH]c2ccccc12`, the growth was 22.7% (inactive).
The same measure, in the same setting: for `c1ccc(C2CC(c3cccc(Nc4ccncc4)c3)=NN2c2ccccc2)cc1` (stereo unspecified) the value was 98.9% (inactive); for `CC1=NNC(=O)C1CCC(=O)N/N=C(\C)c1ccc2ccccc2c1` (stereo unspecified), 130% (inactive).
On the same count and under the same terms, for `O=C(N/N=C/c1ccncc1)c1ccccc1Nc1cccc(C(F)(F)F)c1` the value was 102% (inactive); for `COc1ccc(Nn2c(SCC(=O)Nc3nc(-c4ccc(Cl)cc4)cs3)nc(C)c2C)cc1`, 68.5% (inactive).
Still for that read-out and setting: for `COc1c(Cl)cc(Cl)c2ccc(C=C3C(=O)N(C)C(=O)N(C)C3=O)nc12` the value was 102% (inactive); for `Cc1cccc(C)c1-c1cc(Cc2ccc(Cl)cc2)c(=O)[nH]n1`, 114% (inactive); for `CCN1C(=O)N(CC)C2C1NN=c1s/c(=C3\C(=O)Nc4ccccc43)c(=O)n12` (stereo unspecified), 60.5% (inactive).
In the case of `CC(=O)Nc1ccc(C(=O)Nc2cc(-c3ccccc3)ccc2N)cc1`, the growth was 59.5% (inactive).
On the same count and under the same terms, for `CN1CCN(c2cc(F)c(NC3=C(Cl)C(=O)c4ncccc4C3=O)c(F)c2)CC1` the value was 8.46% (active); for `Clc1nc(Cl)c2ncn(CC3(Cn4cnc5c(Cl)nc(Cl)nc54)COC3)c2n1`, -93.2% (active).
Turning to `CC(C)(C)CC(C)(C)Nc1c(-c2ccc(C(F)(F)F)cc2)nc2cnccn12`, the growth was 102% (inactive).
Still for that read-out and setting: for `CCC(C)N(CCNc1cc(OC)cc2cccnc12)CCC(C)C` (stereo unspecified) the value was 96.7% (inactive).
Still for that read-out and setting: for `Cn1c(COC(=O)NCCc2ccccn2)nc2c(N3CCOCC3)nc(Cl)nc21` the value was -72.2% (active); for `BrC(Br)(Br)c1cnc2ccccc2n1`, -57.9% (active).
On the same count and under the same terms, for `Clc1ccc(N2N=C(c3cccc(Nc4ccncc4)c3)CC2c2ccc3c(c2)OCO3)cc1` (stereo unspecified) the value was 83.5% (inactive); for `COc1cc(CNC(=O)CCCCC[P+](c2ccccc2)(c2ccccc2)c2ccccc2)c(OC)c2c1OCO2`, 84.3% (inactive); for `CC[C@@]12C=CCN3CC[C@]4(c5cc(NC(=O)COc6cc(OCC(=O)Nc7cc8c(cc7OC)N(C)[C@H]7[C@@](O)(C(=O)OC)[C@H](OC(C)=O)[C@]9(CC)C=CCN%10CC[C@]87[C@@H]%109)cc7oc(-c8ccccc8)cc(=O)c67)c(OC)cc5N(C)[C@@H]4[C@](O)(C(=O)OC)[C@H]1OC(C)=O)[C@H]32`, 42.8% (inactive).
For the compound `O=C1Nc2c(ccc(Cl)c2Cl)/C1=C/c1ccc(O)cc1`, the growth was 101% (inactive).
Turning to `COc1ccc(/C=C(/c2ccccc2)[N+](=O)[O-])cc1`, the growth is -83.2% (active).
The same measure, in the same setting: for `COc1ccccc1/C=C1\Oc2cc(OCCCN3CCCC3)ccc2C1=O` the value was 104% (inactive); for `COc1ccc(/C=C\c2nc3ccccc3s2)cc1OP(=O)(O)O`, 90.3% (inactive); for `COc1ccc(-c2c[nH]c(C(=O)O)c2-c2cc(OC)c3c(c2OC)OCO3)cc1`, 116% (inactive).
The same measure, in the same setting: for `COc1ccc(C(=O)c2cc3c(N)c(C(=O)Nc4cccc(Cl)c4C)sc3nc2C)cc1` the value was 50.9% (inactive).
Still for that read-out and setting: for `O=C(/C=C\c1ccc(OCCCCCC[P+](c2ccccc2)(c2ccccc2)c2ccccc2)cc1)c1ccc2c(c1)OCCO2` the value was -9.1% (active).
Take `Cc1cccc(Oc2ccc(Nc3ncnc4ccc(NC(=O)CNCCO)cc34)cc2Cl)c1`: the growth is 39.8% (inactive).
On the same count and under the same terms, for `O=C(CSc1nc2sc3c(c2c(=O)n1Cc1ccccc1)CCCC3)N1CCN(c2ccccc2)CC1` the value was 104% (inactive); for `Cc1cccc(Oc2ccc(Nc3ncnc4ccc(NC(=O)CN(C)C)cc34)cc2Cl)c1`, 36% (inactive).
The same measure, in the same setting: for `O=C1/C(=C/c2ccc(O)cc2)COc2ccc(-c3ccccc3)cc21` the value was 83.9% (inactive); for `COc1ccc(C(=O)c2cc3c(N)c(C(=O)Nc4cccc(OC)c4)sc3nc2C)cc1`, 57.1% (inactive); for `NS(=O)(=O)c1cccc(NC(=O)C(=O)C2C(=O)Nc3ccccc32)c1` (stereo unspecified), 129% (inactive).

For another test, the system named is ACHN renal. Described as above. To be noted: 10 µM unless noted.
Consider `COc1cccc2cc(-c3cc4ccccc4[nH]3)/c(=N/C(=S)Nc3ccc(C)cc3)oc12`, for which the growth was 27.9% (inactive).
For the compound `CN1C(=O)N(C)C2NC(N/N=C/c3ccccc3)=NC21` (stereo unspecified), the growth was 102% (inactive).
Same read-out and setting: for `COc1cc(-c2cc(=O)oc3cc(O)ccc23)cc(OC)c1OC` the value was 89.3% (inactive); for `COc1ccccc1/C=N/NC1=NC2C(N1)N(C)C(=O)N2C` (stereo unspecified), 102% (inactive); for `CCN(CC)CCSCCCNc1c(C)cnc2cc(Cl)ccc12`, 94.6% (inactive).
On the same count and under the same terms, for `COc1cc(Nc2cc(O)c3c(=O)cc(-c4ccccc4)oc3c2)cc(OC)c1` the value was 48.3% (inactive); for `NC(=O)c1ncn(C2OC(CO)C(O)C2O)n1` (stereo unspecified), 90.5% (inactive); for `C(=N\Nc1ncc(-c2cc3cc4c(cc3o2)OCO4)s1)/c1c[nH]c2ccccc12`, -31.4% (active).
Still for that read-out and setting: for `c1ccc(C2CC(c3cccc(Nc4ccncc4)c3)=NN2c2ccccc2)cc1` (stereo unspecified) the value was 90.1% (inactive); for `CC1=NNC(=O)C1CCC(=O)N/N=C(\C)c1ccc2ccccc2c1` (stereo unspecified), 111% (inactive).
For `O=C(N/N=C/c1ccncc1)c1ccccc1Nc1cccc(C(F)(F)F)c1`, the growth is 90.5% (inactive).
Same read-out and setting: for `COc1ccc(Nn2c(SCC(=O)Nc3nc(-c4ccc(Cl)cc4)cs3)nc(C)c2C)cc1` the value was 52% (inactive); for `COc1c(Cl)cc(Cl)c2ccc(C=C3C(=O)N(C)C(=O)N(C)C3=O)nc12`, 106% (inactive).
On the same count and under the same terms, for `Cc1cccc(C)c1-c1cc(Cc2ccc(Cl)cc2)c(=O)[nH]n1` the value was 112% (inactive); for `CCN1C(=O)N(CC)C2C1NN=c1s/c(=C3\C(=O)Nc4ccccc43)c(=O)n12` (stereo unspecified), 43% (inactive).
As to `CC(=O)Nc1ccc(C(=O)Nc2cc(-c3ccccc3)ccc2N)cc1`, the growth was 54.8% (inactive).
On to `CN1CCN(c2cc(F)c(NC3=C(Cl)C(=O)c4ncccc4C3=O)c(F)c2)CC1`, for which the growth was -93.1% (active).
For `Clc1nc(Cl)c2ncn(CC3(Cn4cnc5c(Cl)nc(Cl)nc54)COC3)c2n1`, the growth is -98.7% (active).
On the same count and under the same terms, for `CC(C)(C)CC(C)(C)Nc1c(-c2ccc(C(F)(F)F)cc2)nc2cnccn12` the value was 87% (inactive); for `CCC(C)N(CCNc1cc(OC)cc2cccnc12)CCC(C)C` (stereo unspecified), 75.2% (inactive); for `Cn1c(COC(=O)NCCc2ccccn2)nc2c(N3CCOCC3)nc(Cl)nc21`, -100% (active).
On the same count and under the same terms, for `BrC(Br)(Br)c1cnc2ccccc2n1` the value was -51.6% (active); for `Clc1ccc(N2N=C(c3cccc(Nc4ccncc4)c3)CC2c2ccc3c(c2)OCO3)cc1` (stereo unspecified), 41.6% (inactive).
As to `COc1cc(CNC(=O)CCCCC[P+](c2ccccc2)(c2ccccc2)c2ccccc2)c(OC)c2c1OCO2`, the growth was 106% (inactive).
Same read-out and setting: for `CC[C@@]12C=CCN3CC[C@]4(c5cc(NC(=O)COc6cc(OCC(=O)Nc7cc8c(cc7OC)N(C)[C@H]7[C@@](O)(C(=O)OC)[C@H](OC(C)=O)[C@]9(CC)C=CCN%10CC[C@]87[C@@H]%109)cc7oc(-c8ccccc8)cc(=O)c67)c(OC)cc5N(C)[C@@H]4[C@](O)(C(=O)OC)[C@H]1OC(C)=O)[C@H]32` the value was 85.4% (inactive).
The same measure, in the same setting: for `O=C1Nc2c(ccc(Cl)c2Cl)/C1=C/c1ccc(O)cc1` the value was 87.6% (inactive); for `COc1ccc(/C=C(/c2ccccc2)[N+](=O)[O-])cc1`, -97.4% (active).
Still for that read-out and setting: for `COc1ccccc1/C=C1\Oc2cc(OCCCN3CCCC3)ccc2C1=O` the value was 97.4% (inactive).
On to `COc1ccc(/C=C\c2nc3ccccc3s2)cc1OP(=O)(O)O`, for which the growth is 56.9% (inactive).
On the same count and under the same terms, for `COc1ccc(-c2c[nH]c(C(=O)O)c2-c2cc(OC)c3c(c2OC)OCO3)cc1` the value was 100% (inactive).
On the same count and under the same terms, for `COc1ccc(C(=O)c2cc3c(N)c(C(=O)Nc4cccc(Cl)c4C)sc3nc2C)cc1` the value was 24.1% (inactive); for `O=C(/C=C\c1ccc(OCCCCCC[P+](c2ccccc2)(c2ccccc2)c2ccccc2)cc1)c1ccc2c(c1)OCCO2`, 5.03% (active).
Turning to `Cc1cccc(Oc2ccc(Nc3ncnc4ccc(NC(=O)CNCCO)cc34)cc2Cl)c1`, the growth was 27.1% (inactive).
Same read-out and setting: for `O=C(CSc1nc2sc3c(c2c(=O)n1Cc1ccccc1)CCCC3)N1CCN(c2ccccc2)CC1` the value was 104% (inactive); for `Cc1cccc(Oc2ccc(Nc3ncnc4ccc(NC(=O)CN(C)C)cc34)cc2Cl)c1`, 16.8% (inactive).
Same read-out and setting: for `O=C1/C(=C/c2ccc(O)cc2)COc2ccc(-c3ccccc3)cc21` the value was 86% (inactive); for `COc1ccc(C(=O)c2cc3c(N)c(C(=O)Nc4cccc(OC)c4)sc3nc2C)cc1`, 41.2% (inactive); for `NS(=O)(=O)c1cccc(NC(=O)C(=O)C2C(=O)Nc3ccccc32)c1` (stereo unspecified), 90.4% (inactive).
